Source: the supplement of paper PMC11732987, “Enantioselective OTUD7B fragment discovery through chemoproteomics screening and high-throughput optimisation” (Communications Chemistry, 2025)

Columns and labels:
Assay in all cases: log2 ratio of Biotin-Ahx-Ub-VS probe labelling (fragment/DMSO); higher = less target engagement (more negative = stronger competition), active = hit call of the paper (q ≤ 0.05, log2 ratio ≤ -1)
Details in all cases: compound concentration: 200 uM; treatment time: 3 h
USP42 = target: T1, USP42 (UniProt Q9H9J4)
T1 sequence (whole entry): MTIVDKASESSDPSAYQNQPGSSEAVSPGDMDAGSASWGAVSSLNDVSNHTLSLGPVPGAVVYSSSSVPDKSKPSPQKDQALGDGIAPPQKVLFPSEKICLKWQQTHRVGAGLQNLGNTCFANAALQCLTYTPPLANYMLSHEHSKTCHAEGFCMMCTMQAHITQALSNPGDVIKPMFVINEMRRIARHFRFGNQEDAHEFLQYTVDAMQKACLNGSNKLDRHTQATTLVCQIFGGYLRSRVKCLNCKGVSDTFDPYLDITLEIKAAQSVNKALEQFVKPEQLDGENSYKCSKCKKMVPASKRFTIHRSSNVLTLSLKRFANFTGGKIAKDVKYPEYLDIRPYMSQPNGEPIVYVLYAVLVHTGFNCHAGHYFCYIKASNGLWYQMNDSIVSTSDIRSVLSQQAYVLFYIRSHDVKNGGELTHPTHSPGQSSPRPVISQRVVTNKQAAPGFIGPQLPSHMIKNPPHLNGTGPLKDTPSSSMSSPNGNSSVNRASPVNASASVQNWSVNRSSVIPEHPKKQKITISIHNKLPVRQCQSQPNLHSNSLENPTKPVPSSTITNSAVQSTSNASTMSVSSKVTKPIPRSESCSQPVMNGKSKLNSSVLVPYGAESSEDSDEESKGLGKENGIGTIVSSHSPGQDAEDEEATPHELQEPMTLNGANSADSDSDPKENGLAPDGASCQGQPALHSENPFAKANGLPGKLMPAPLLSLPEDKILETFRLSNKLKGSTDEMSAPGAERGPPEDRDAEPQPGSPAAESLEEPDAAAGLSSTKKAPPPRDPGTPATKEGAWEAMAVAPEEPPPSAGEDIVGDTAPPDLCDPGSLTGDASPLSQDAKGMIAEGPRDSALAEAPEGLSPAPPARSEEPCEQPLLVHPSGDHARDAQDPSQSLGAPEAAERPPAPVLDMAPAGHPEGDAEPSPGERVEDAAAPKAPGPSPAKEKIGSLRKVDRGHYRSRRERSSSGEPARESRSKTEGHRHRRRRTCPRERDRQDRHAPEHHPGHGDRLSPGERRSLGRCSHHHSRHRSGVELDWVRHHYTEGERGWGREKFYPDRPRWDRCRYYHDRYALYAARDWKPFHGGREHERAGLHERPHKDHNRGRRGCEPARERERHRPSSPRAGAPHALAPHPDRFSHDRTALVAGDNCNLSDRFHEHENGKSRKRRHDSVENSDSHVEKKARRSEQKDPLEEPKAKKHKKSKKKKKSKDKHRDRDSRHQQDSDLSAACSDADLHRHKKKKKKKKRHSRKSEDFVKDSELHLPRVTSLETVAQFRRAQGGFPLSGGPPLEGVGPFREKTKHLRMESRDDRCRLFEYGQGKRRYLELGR
Summary of the method: (§1)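 Using Biotin-Ahx-Ub-VS at 0.5 µM final for 1 h, DUBs were labelled in HEK293T lysate (495 µg per sample) that had first been treated in triplicate with fragment at 200 µM or vehicle for 3 h. NeutrAvidin enrichment, LysC and trypsin digestion and diaPASEF LC-MS/MS followed. Spectronaut label-free quantities were global-median-normalised. Values are average log2 fragment/vehicle ratios by unpaired t-test, using proteins with ≥2 unique peptides.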

USP46 = USP46 (UniProt P62068)
Summary of the method: as §1

USP47 = target: T2, USP47 (UniProt Q96K76)
T2 sequence (whole entry): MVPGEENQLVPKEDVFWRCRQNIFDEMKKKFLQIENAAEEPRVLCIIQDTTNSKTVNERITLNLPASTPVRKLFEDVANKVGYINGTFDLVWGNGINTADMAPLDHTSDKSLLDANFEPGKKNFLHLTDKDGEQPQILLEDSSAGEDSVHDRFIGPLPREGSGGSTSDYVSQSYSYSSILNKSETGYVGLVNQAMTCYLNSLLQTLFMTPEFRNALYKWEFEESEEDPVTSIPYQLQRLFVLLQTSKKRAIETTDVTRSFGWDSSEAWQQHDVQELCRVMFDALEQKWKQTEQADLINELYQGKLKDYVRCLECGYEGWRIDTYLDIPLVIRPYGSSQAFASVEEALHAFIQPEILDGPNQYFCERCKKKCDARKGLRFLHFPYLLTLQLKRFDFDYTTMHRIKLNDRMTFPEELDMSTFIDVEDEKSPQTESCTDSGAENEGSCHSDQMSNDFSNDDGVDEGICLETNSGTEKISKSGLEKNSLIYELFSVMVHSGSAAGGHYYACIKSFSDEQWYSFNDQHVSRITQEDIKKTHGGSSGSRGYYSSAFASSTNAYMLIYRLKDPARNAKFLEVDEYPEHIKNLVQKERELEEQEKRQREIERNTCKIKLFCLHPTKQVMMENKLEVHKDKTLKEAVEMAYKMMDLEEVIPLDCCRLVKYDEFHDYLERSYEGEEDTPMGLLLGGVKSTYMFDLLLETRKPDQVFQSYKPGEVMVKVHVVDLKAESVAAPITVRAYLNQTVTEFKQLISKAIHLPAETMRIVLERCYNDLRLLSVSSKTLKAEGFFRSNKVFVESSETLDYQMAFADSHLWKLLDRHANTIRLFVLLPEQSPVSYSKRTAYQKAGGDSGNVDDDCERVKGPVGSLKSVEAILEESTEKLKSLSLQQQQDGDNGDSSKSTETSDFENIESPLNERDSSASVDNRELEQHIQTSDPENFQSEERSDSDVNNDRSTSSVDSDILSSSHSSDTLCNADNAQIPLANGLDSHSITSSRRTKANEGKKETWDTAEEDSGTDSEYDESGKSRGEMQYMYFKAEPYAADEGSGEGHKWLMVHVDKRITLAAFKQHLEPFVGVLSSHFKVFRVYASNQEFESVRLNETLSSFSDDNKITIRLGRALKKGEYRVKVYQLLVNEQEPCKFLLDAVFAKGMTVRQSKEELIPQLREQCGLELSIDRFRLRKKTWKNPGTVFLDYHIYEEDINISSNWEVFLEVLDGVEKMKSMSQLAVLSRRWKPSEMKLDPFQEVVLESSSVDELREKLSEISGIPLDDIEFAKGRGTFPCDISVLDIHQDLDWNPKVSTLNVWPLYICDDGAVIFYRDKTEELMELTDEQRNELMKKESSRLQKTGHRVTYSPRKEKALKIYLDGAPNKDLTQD
Summary of the method: as §1

USP48 = target: T3, USP48 (UniProt Q86UV5)
T3 sequence (whole entry): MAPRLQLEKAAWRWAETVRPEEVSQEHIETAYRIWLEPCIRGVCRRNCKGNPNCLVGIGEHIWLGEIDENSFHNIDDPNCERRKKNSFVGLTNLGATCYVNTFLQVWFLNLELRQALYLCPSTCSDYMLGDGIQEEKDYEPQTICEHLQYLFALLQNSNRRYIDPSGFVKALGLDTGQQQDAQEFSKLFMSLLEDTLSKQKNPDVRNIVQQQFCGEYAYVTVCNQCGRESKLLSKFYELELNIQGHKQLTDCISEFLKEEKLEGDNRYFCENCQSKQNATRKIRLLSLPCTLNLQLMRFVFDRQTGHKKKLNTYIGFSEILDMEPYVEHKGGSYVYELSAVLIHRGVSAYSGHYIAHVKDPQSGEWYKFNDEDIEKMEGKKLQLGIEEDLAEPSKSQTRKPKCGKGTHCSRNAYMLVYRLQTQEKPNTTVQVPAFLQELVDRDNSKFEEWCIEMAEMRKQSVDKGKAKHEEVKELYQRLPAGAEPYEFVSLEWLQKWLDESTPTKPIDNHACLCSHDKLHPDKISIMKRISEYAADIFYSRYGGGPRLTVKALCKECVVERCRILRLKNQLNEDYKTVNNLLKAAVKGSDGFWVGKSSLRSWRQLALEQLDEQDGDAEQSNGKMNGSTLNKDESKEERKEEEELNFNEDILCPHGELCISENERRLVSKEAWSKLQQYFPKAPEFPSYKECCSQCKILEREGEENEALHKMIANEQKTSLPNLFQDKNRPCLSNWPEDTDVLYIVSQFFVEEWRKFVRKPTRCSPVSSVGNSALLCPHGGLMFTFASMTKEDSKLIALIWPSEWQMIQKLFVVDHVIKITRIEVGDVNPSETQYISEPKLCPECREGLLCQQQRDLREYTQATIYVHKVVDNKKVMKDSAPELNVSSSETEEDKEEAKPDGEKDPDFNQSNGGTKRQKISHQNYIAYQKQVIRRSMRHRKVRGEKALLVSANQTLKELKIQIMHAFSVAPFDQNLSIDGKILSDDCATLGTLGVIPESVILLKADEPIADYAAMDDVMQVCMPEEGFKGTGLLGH
Summary of the method: as §1

USP5 = target: T4, USP5 (UniProt P45974)
T4 sequence (whole entry): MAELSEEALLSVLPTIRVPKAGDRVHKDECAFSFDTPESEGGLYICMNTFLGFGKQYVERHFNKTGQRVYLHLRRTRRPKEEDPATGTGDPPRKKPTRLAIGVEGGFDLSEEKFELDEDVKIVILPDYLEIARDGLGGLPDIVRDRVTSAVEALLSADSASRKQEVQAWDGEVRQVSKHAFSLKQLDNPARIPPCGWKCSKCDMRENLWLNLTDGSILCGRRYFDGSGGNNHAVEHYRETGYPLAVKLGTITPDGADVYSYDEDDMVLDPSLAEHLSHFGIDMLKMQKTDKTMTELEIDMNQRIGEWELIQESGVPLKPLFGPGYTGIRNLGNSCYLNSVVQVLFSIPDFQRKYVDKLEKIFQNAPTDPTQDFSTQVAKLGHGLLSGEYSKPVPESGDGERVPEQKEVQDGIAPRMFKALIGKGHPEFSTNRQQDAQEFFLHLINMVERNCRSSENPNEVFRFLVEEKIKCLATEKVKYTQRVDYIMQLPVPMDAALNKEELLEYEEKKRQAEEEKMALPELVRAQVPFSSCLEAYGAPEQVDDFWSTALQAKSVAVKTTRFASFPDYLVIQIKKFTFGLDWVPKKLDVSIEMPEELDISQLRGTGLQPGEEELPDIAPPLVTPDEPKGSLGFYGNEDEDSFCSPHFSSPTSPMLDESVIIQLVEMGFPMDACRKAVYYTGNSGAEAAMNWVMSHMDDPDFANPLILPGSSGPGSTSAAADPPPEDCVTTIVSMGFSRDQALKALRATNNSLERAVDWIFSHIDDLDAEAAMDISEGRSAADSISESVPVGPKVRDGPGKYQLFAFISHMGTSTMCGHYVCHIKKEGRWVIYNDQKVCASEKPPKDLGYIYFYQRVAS
Summary of the method: as §1

USP54 = USP54 (UniProt Q70EL1)
Summary of the method: as §1

USP7 = USP7 (UniProt Q93009)
Summary of the method: as §1

USP8 = target: T5, USP8 (UniProt P40818)
T5 sequence (whole entry): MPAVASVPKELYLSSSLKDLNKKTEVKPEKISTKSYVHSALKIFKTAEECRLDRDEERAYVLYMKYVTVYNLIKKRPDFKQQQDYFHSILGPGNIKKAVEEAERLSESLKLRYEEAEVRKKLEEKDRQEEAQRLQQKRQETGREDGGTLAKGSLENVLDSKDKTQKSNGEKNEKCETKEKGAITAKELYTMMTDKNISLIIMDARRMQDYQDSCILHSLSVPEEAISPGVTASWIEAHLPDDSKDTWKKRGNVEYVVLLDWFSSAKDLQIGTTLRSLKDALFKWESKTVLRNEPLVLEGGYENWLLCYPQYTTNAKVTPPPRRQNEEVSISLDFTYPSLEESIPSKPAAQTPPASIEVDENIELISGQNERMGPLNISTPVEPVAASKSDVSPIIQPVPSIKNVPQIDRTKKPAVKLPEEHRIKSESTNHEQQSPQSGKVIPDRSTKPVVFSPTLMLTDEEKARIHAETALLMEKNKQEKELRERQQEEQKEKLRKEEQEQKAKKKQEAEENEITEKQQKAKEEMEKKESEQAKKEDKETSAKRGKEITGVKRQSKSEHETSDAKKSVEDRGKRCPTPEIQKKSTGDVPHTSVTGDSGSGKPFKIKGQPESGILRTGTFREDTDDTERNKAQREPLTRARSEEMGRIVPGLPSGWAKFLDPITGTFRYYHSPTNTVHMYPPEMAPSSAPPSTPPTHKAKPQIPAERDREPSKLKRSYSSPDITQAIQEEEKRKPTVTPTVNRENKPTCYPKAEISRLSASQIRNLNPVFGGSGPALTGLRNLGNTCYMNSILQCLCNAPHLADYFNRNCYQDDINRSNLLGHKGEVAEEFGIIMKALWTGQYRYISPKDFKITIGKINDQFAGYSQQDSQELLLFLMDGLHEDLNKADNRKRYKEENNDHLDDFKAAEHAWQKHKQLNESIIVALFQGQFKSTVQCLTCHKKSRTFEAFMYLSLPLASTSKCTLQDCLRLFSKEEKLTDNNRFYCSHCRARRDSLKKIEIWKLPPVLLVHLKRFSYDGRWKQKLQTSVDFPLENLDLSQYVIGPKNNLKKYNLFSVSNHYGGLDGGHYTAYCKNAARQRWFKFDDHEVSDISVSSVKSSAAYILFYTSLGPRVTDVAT
Summary of the method: as §1

Measured: log2 ratio of Biotin-Ahx-Ub-VS probe labelling

Sequence of USP54 (Q70EL1 whole entry): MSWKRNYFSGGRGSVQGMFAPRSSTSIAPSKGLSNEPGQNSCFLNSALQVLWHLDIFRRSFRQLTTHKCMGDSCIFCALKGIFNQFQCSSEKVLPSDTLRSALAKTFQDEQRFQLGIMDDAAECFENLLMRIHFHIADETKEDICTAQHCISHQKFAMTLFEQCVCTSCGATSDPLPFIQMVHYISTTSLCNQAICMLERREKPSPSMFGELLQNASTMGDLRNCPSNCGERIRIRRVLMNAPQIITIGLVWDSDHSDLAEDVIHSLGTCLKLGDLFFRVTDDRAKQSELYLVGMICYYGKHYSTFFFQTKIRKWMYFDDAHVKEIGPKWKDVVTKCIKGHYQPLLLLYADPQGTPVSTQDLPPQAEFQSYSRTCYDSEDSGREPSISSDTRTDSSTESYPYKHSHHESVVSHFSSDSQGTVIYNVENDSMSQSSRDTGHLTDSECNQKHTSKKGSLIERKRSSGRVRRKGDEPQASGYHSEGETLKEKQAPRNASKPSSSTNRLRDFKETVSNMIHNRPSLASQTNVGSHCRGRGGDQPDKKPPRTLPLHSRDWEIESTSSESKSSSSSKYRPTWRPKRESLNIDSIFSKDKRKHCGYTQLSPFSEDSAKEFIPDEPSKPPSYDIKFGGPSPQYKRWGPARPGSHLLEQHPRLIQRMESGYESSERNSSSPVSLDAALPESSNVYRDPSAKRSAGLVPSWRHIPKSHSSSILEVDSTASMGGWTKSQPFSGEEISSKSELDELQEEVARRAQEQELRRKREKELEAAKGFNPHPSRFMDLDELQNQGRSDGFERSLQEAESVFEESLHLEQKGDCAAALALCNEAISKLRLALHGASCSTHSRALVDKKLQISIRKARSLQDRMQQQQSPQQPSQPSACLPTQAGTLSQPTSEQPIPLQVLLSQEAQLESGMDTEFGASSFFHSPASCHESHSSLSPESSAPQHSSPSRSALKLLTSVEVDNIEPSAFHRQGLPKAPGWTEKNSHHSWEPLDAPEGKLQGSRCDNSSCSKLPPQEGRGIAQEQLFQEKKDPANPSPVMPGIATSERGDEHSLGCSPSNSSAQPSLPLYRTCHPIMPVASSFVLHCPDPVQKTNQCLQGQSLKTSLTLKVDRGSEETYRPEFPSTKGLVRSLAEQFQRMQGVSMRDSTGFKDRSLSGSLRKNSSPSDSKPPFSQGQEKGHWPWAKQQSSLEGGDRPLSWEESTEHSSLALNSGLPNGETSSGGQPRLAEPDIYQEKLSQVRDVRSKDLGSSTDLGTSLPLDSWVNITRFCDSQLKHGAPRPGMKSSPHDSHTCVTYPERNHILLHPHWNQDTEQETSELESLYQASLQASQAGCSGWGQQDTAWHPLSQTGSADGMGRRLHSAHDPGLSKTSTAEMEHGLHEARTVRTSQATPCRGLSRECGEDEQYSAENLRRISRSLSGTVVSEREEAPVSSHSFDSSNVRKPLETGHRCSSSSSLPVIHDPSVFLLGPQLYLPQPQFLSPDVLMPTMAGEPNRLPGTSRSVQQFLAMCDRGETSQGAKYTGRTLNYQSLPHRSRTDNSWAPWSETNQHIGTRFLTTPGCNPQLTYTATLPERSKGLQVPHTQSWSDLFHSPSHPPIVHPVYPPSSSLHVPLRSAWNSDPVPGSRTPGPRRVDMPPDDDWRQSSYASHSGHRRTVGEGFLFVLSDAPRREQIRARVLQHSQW
Sequence of USP7 (Q93009 whole entry, looked up): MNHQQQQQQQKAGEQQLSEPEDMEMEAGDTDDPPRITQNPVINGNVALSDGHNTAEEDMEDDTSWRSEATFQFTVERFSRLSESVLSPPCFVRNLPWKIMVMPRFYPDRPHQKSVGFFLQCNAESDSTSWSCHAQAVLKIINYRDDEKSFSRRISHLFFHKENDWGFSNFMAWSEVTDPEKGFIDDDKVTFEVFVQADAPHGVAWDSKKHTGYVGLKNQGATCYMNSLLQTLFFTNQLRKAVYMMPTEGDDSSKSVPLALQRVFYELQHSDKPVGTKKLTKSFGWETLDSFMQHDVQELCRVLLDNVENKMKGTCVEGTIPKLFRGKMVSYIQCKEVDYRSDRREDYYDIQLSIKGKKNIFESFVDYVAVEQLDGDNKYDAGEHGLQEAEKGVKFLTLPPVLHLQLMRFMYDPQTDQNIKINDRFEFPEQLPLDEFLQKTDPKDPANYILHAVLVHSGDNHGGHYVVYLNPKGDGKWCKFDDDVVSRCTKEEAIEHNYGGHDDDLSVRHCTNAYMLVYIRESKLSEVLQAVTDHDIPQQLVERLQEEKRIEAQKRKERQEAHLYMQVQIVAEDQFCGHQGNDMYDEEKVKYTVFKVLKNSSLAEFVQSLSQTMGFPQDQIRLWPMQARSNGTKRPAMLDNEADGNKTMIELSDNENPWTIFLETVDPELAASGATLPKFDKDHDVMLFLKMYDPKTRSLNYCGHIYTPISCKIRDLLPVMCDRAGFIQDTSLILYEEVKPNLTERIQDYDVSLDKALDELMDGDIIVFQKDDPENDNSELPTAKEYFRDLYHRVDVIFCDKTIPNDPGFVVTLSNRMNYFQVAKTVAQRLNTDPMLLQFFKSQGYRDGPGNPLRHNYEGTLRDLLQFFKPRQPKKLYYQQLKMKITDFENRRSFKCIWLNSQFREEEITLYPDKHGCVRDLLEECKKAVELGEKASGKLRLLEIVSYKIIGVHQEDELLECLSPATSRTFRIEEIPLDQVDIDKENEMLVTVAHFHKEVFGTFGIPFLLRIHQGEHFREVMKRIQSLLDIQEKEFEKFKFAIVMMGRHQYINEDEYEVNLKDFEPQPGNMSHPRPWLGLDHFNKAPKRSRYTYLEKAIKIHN
Sequence of USP46 (P62068 whole entry): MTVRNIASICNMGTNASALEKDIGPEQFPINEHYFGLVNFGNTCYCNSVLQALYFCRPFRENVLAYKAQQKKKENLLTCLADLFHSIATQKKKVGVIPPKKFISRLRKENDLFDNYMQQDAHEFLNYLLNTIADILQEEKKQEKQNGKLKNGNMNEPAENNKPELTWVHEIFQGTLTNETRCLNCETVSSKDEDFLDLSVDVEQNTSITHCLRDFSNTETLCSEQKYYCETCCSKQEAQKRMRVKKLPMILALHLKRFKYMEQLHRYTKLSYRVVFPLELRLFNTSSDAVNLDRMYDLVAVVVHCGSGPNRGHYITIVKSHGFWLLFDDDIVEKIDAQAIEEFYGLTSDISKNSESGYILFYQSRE

Cc1nc(-c2cccc(NC(=O)CCl)c2)cs1
inactive: USP42 0.339 | USP46 -0.382 | USP47 -0.123 | USP48 -0.43 | USP5 -0.284 | USP54 0.0451 | USP7 -0.163 | USP8 -0.282
